Assay outcomes as filed in PubChem BioAssay.
Shown are actives, neighbours in structure and some others; about 1.1% of the full set was active somewhere.
PfHsp40 yeast: rescue of yeast from PfHsp40 toxicity, primary screen, S. cerevisiae, ATP luminescence. 0.68% of 340,000 active. AID 504582, 2011. growth rescue, % at 12.5 µM. S. cerevisiae expressing PfHsp40, growth rescue; in the data active means growth rescue above about 28%, passing the limit was not always enough;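 further: yeast W303a lacking pdr1 and pdr3 grown in galactose medium; growth measured after three days at 30 °C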
FadD28 binding: inhibitors of FadD28 bisubstrate probe binding, primary screen, biochemical, fluorescence polarization, single point; Mycobacterium tuberculosis FadD28 fatty-acid-AMP ligase; inhibition, % at 12.5 µM; 0.22% of 360,000 active; AID 588549, 2011; in the data active means inhibition above about 8.5%, passing the limit was not always enough
BioA inh-1: M. tuberculosis BioA enzyme inhibitors, primary screen, biochemical, plate reader, single point, HTS | 7,8-diaminopelargonic acid synthase BioA (Mycobacterium tuberculosis) | inhibition, % at 9.99 µM | purified M. tuberculosis BioA enzyme | 0.096% of 360,000 active; in the data active means inhibition above about 40%
TcdB GH inh: TcdB glycohydrolase inhibitors, primary screen, biochemical, single point, plate reader; 0.24% of 350,000 active; TcdB glycohydrolase enzymatic assay; Toxin B (Clostridioides difficile), P18177; inhibition, % at 9.99 µM; in the data active means inhibition above about 10%
PrP UTR inh: inhibition of PrP 5' UTR reporter expression | cell-based PrP 5' UTR mRNA reporter, plate reader | inhibition, % (test concentration not listed) | 0.35% of 340,000 active | AID 488862, 2010; in the data active means inhibition above about 52%
BioA inh-2: Mtb BioA enzyme inhibitors, dose response, biochemical, plate reader, cherry-pick samples, set 03. max activity, %. purified BioA enzyme. shares compounds with BioA inh-1. 310 tested, under 10 active;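 further: top concentration of the dilution series was 10 µM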
HepG2 cytotox: cytotoxicity in HepG2 cells, dose response, cytotoxicity control, cell-based, plate reader, cherry-pick, two tests | AID 651898, 2012 | max activity, % | shares compounds with BioA inh-1 | 310 tested, under 10 active
3T3 cytotox 5: cytotoxicity in NIH3T3 fibroblasts, dose response, cytotoxicity control, cell-based, plate reader, cherry-pick, two tests; shares compounds with BioA inh-1; activity change, negative = cytotoxicity, % at 26 µM; 310 tested, under 10 active; AID 651900, 2012
Of the large screens only hits and unclear results are named; the others gave an inactive call (follow-up assays come after a bar, where shown). Unless noted, how the calls were made is not given here.

CCCC(=O)Nc1cccc(NC(=O)c2ccc(C)c([N+](=O)[O-])c2)c1	BioA inh-1 44 (no result: TcdB GH inh) | BioA inh-2 inactive | HepG2 cytotox inactive | 3T3 cytotox 5 inactive
CC(=O)OCC(=O)[C@@]1(OC(C)=O)[C@@H](C)C[C@H]2[C@@H]3C[C@H](F)C4=CC(=O)C=C[C@]4(C)[C@@]3(F)[C@@H](O)C[C@@]21C	BioA inh-1 51 | BioA inh-2 inactive | HepG2 cytotox inactive | 3T3 cytotox 5 inactive
O=C(c1ccccc1F)N1CC[C@@H]2[C@H](CO)Nc3ccc(Br)cc3[C@@H]21	BioA inh-1 83 (no result: PfHsp40 yeast, FadD28 binding, PrP UTR inh) | BioA inh-2 inactive | HepG2 cytotox inactive | 3T3 cytotox 5 inactive
COc1ccc(CN2C(=O)[C@@H]3[C@H]4C(=O)O[C@H](c5ccccc5)[C@@H](C)N(C)C(=O)CC/C=C/[C@H]4O[C@@]34C=CCN(Cc3ccccc3)C(=O)[C@@H]24)cc1	none (no result: PfHsp40 yeast, FadD28 binding, PrP UTR inh)
COC(=O)c1cn(CCNC(=O)[C@@H](NS(=O)(=O)c2ccc(C)cc2)C(C)C)nn1	none (no result: PfHsp40 yeast, FadD28 binding, BioA inh-1, PrP UTR inh)
CCC(=O)NC(c1ccc(OC)cc1)c1cc(Cl)c2cccnc2c1O (centres undefined)	none (no result: BioA inh-1)
CO[C@H]1CN(C)C(=O)c2cc(NC(=O)NC(C)C)ccc2OC[C@H](C)N(C(=O)C2CCC2)C[C@H]1C	none (no result: PfHsp40 yeast, FadD28 binding, TcdB GH inh, PrP UTR inh)
O=C(Nc1cccc(-c2csc(Nc3cccc(C(F)(F)F)c3)n2)c1)c1ccccc1	none
O=C(CSc1nc2c(c(=O)n1-c1ccc(Cl)cc1)SCC2)N1CCOCC1	BioA inh-1 56 | BioA inh-2 inactive | HepG2 cytotox inactive | 3T3 cytotox 5 inactive
CC(=O)c1ccc(C(=O)N2CCCC(Nc3ccc(C(C)C)cc3)C2)s1 (centres undefined)	BioA inh-1 67 | BioA inh-2 inactive | HepG2 cytotox inactive | 3T3 cytotox 5 inactive
O=C(C[C@H]1C[C@H]2c3cc(NC(=O)Nc4ccc(F)cc4)ccc3O[C@H]2[C@@H](CO)O1)NC1CCCC1	none (no result: PfHsp40 yeast, FadD28 binding, PrP UTR inh)
Cc1noc(C)c1S(=O)(=O)Nc1ccc2c(c1)C(=O)N([C@@H](C)CO)C[C@H](C)[C@H](CN(C)Cc1ccccc1)OCCCC[C@H](C)O2	none (no result: PfHsp40 yeast, FadD28 binding, PrP UTR inh)
COc1ccccc1-c1cc(C(F)(F)F)nc(S(=O)(=O)CCCC(=O)O)n1	BioA inh-1 60 (no result: TcdB GH inh) | BioA inh-2 inactive | HepG2 cytotox inactive | 3T3 cytotox 5 inactive
O=C(c1cccc(F)c1)N1CC[C@@H]2[C@@H](CO)Nc3ccc(-c4cccc(F)c4)cc3[C@@H]21	BioA inh-1 98 (no result: PfHsp40 yeast, FadD28 binding, TcdB GH inh, PrP UTR inh) | BioA inh-2 inactive | HepG2 cytotox inactive | 3T3 cytotox 5 inactive
O=C(C[C@@H]1CC[C@@H](NC(=O)Nc2cc(F)ccc2F)[C@H](CO)O1)NCc1ccncn1	none (no result: PfHsp40 yeast, FadD28 binding, PrP UTR inh)
O=C(Nc1ccc(F)c(F)c1)C1CCN(S(=O)(=O)c2cccs2)CC1	BioA inh-1 58 | BioA inh-2 inactive | HepG2 cytotox inactive | 3T3 cytotox 5 inactive
CCc1ccc(NC(=O)CSc2ccc(-c3cccnc3)nn2)cc1	none
O=C(Nc1ccc2nccnc2c1)c1cnccn1	BioA inh-1 48 (no result: TcdB GH inh) | BioA inh-2 inactive | HepG2 cytotox inactive | 3T3 cytotox 5 inactive
COc1ccc(C(=O)C2CCCN(C(=O)c3ccc(C(C)=O)s3)C2)c(C)c1 (centres undefined)	BioA inh-1 64 | BioA inh-2 inactive | HepG2 cytotox inactive | 3T3 cytotox 5 inactive
O=C(c1ccccc1F)N1CC[C@@H]2[C@H]1c1cc(Br)ccc1N[C@@H]2CO	BioA inh-1 49 (no result: PfHsp40 yeast, FadD28 binding, PrP UTR inh) | BioA inh-2 inactive | HepG2 cytotox inactive | 3T3 cytotox 5 inactive
Cc1nc2nc(SCC(=O)NCCCN3CCOCC3)nn2c(C)c1Cc1ccccc1	BioA inh-1 47 | BioA inh-2 inactive | HepG2 cytotox inactive | 3T3 cytotox 5 inactive
COc1ccc(-c2ccc3c(c2)C2CC3CCN2)cc1 (centres undefined)	BioA inh-1 86 | BioA inh-2 inactive | HepG2 cytotox inactive | 3T3 cytotox 5 inactive
O=S(=O)(Cc1ccccc1)N1CC2(C1)[C@H](c1ccccc1)[C@@H](CO)N2CC1CCOCC1	none (no result: PfHsp40 yeast, FadD28 binding, BioA inh-1, PrP UTR inh)
CCOCCCNC(=O)CSc1nc2nc(C)c(Cc3ccccc3)c(C)n2n1	BioA inh-1 76 | BioA inh-2 inactive | HepG2 cytotox inactive | 3T3 cytotox 5 inactive
O=C(N[C@@H]1CC[C@@H](CCn2cc(-c3ccccn3)nn2)O[C@H]1CO)c1ccccc1	none (no result: PfHsp40 yeast, FadD28 binding, PrP UTR inh)
C/C=C/c1ccc2c(c1)O[C@@H](CN(C)C(=O)Nc1ccccc1)[C@H](C)CN([C@H](C)CO)S2(=O)=O	BioA inh-1 42 (no result: PfHsp40 yeast, FadD28 binding, PrP UTR inh) | BioA inh-2 inactive | HepG2 cytotox inactive | 3T3 cytotox 5 inactive
COc1cccc(NC(=O)CN(C)C(=O)c2ccccc2OCC(=O)Nc2cccc(C(F)(F)F)c2)c1	none
Cc1ccccc1NC(=O)c1cc(=O)c2ccccc2o1	none (no result: TcdB GH inh)
COC(=O)c1c(-c2ccccc2)csc1NC(=O)c1c(-c2ccccc2)noc1C	none
C=CCC1c2cccc(C(=O)O)c2C(=O)N1c1cccc(OC)c1 (centres undefined)	none
CCc1nn(CCCC(=O)N(C)Cc2ccccc2)c(=O)c2cc3occc3n12	BioA inh-1 50 | BioA inh-2 inactive | HepG2 cytotox inactive | 3T3 cytotox 5 inactive
C/C=C/c1ccc2c(c1)O[C@@H](CN(C)C(=O)Nc1ccc(OC)cc1)[C@@H](C)CN([C@@H](C)CO)S2(=O)=O	BioA inh-1 41 (no result: PfHsp40 yeast, FadD28 binding, PrP UTR inh) | BioA inh-2 inactive | HepG2 cytotox inactive | 3T3 cytotox 5 inactive
N#CC(C#N)=Cc1ccc(O)c(O)c1	none
O=C(C[C@H]1C[C@@H]2c3cc(NC(=O)c4cccnc4)ccc3O[C@@H]2[C@@H](CO)O1)NCC(F)(F)F	BioA inh-1 44 (no result: PfHsp40 yeast, FadD28 binding, PrP UTR inh) | BioA inh-2 inactive | HepG2 cytotox inactive | 3T3 cytotox 5 inactive
Cc1cc(/C=N/Nc2ccc([N+](=O)[O-])cn2)c(C)n1-c1ccccc1	none (no result: BioA inh-1, TcdB GH inh)
COc1ccc(C#Cc2cnc3c(c2)C(=O)N([C@H](C)CO)C[C@@H](C)[C@H](CN(C)CC2CCOCC2)O3)cc1	none (no result: PfHsp40 yeast, FadD28 binding, PrP UTR inh)
CO[C@H]1CN(C)C(=O)c2cc(NS(C)(=O)=O)ccc2OC[C@H](C)N(C(=O)C2CCC2)C[C@@H]1C	none (no result: PfHsp40 yeast, FadD28 binding, PrP UTR inh)
C[C@H]1CN([C@@H](C)CO)C(=O)c2cccc(NC(=O)Nc3cccc4ccccc34)c2O[C@H]1CN(C)C	none (no result: PfHsp40 yeast, FadD28 binding, BioA inh-1, PrP UTR inh)
CCc1c(C(=O)NCCc2ccc(OC)c(OC)c2)[nH]c(C)c1C(C)=O	BioA inh-1 60 (no result: TcdB GH inh) | BioA inh-2 inactive | HepG2 cytotox inactive | 3T3 cytotox 5 inactive
